Source: PubChem BioAssay AID504834 (National Center for Advancing Translational Sciences (NCATS), 2011)
The whole screen tested about 320,000 compounds, of which about 22,000 (6.9%) were called active. Inconclusive results (about 27%) are left out. The call rests on the fitted dose curve; in most records, active means well fitted inhibition curve with a large enough effect; inconclusive means small, poorly fitted or top-dose-only effect, or another doubt; inactive means no such curve, though single readings can be large or run the other way. The entries come from a sample that favours actives as a whole.

Test: Primary qHTS for delayed death inhibitors of the malarial parasite plastid, 96 hour incubation
Settings: P. falciparum luciferase reporter growth; series mostly up to 28.7 µM; activity change, negative = inhibition: at the top concentration
Outline: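 Compounds incubated with erythrocytes infected by luciferase-expressing P. falciparum (2% hematocrit, 0.05% parasitemia final) for 96 hours, 37 C in 5% CO2. Growth inhibition scored as decreased luciferase luminescence.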
On the % scale 0 is the no-effect control and ±100 the full control effect; potency means the concentration at half of the fitted maximal effect.

Q: Which “activity change, negative = inhibition” value does the source give for `O=C(COc1nsnc1N1CCOCC1)Nc1ccccc1Cl` here?
A: Its value is 0.158% (inactive).

Q: For `C=CCc1c(C)nc2cc(-c3ccccc3)[nH]n2c1=O`, which “activity change, negative = inhibition” value is on record?
A: The value was 20.7% (inactive).

Q: Which “activity change, negative = inhibition” value does the source give for `COc1ccccc1CCNS(=O)(=O)c1cn(C)nc1C` here?
A: The value was 90.8% (inactive).

Q: Which “activity change, negative = inhibition” value does the source give for `CC1CCC(NC(=O)CNC(=O)c2ccc3ccccc3c2)CC1` (stereo not drawn) here?
A: The value was 41.9% (inactive).

Q: For `COc1cc(Cl)c(S(=O)(=O)n2cnc(C)c2)cc1Cl`, which “activity change, negative = inhibition” value is on record?
A: The value was 13.2% (inactive).

Q: With `N#Cc1c(-c2ccccc2)c(-c2ccccc2)n[nH]c1=O` as the compound, how does the “activity change, negative = inhibition” value read?
A: Its value is 40.2% (inactive).

Q: With `O=C(c1ccccc1)c1ccc(OCC(O)CN2CCCC2)cc1` (stereo not drawn) as the compound, how does the “activity change, negative = inhibition” value read?
A: The value was -1.41% (inactive).

Q: With `CCCNC(=O)c1ccc(N2CCC3(CC2)CC(c2cccc(Br)c2)=NO3)c(NC(=O)c2ccco2)c1` as the compound, how does the Potency read?
A: The Potency was 0.37 µM (active).

Q: With `CNC(=O)C1CCN(S(=O)(=O)c2c(C)noc2/C=C/c2cccc(C)c2)CC1` as the compound, how does the Potency read?
A: Its Potency is 10.4 µM (active).

Q: Which “activity change, negative = inhibition” value does the source give for `CCOC(=O)C1=C(O)/C(=C/c2ccc(OCC(=O)Nc3ccc(C)cc3)cc2)N=C1C` here?
A: Its value is -6.91% (inactive).

Q: With `CN(CC(=O)NCc1ccc2c(c1)OCO2)CC(=O)Nc1ccc(F)c(F)c1F` as the compound, how does the “activity change, negative = inhibition” value read?
A: Its value is -27.8% (inactive).

Q: Which “activity change, negative = inhibition” value does the source give for `Cc1ccc(NC(=O)COC(=O)C2C3CC4OC(=O)C2C4C3)cc1Cl` (stereo not drawn) here?
A: The value was 0.766% (inactive).

Q: For `C[C@@H](NC(=O)c1nc[nH]c1C(=O)N1CCN(C(=O)OC(C)(C)C)CC1)c1ccccc1`, which “activity change, negative = inhibition” value is on record?
A: The value was 1.65% (inactive).

Q: For `Cn1c(SCC(=O)Nc2nccs2)nnc1-c1cccnc1`, which “activity change, negative = inhibition” value is on record?
A: The value was 1.62% (inactive).

Q: For `COc1ccc(NC(=O)/C(Cl)=C(/Cl)S(=O)Cc2ccc(C)cc2)cn1` (stereo not drawn), which “activity change, negative = inhibition” value is on record?
A: The value was 0% (inactive).

Q: For `Cc1ccc(NC(=O)[C@H](Cc2ccccc2)NC(=O)C2CCNCC2)cc1`, which “activity change, negative = inhibition” value is on record?
A: The value was -1.68% (inactive).

Q: Which Potency does the source give for `O=C(CCS(=O)(=O)Cc1ccccc1)Nc1ccc2c(c1)OCCO2` here?
A: The Potency was 2.94 µM (active).

Q: For `O=C(/C=C/c1ccccc1Cl)Nc1ccc(S(=O)(=O)Nc2ncccn2)cc1`, which “activity change, negative = inhibition” value is on record?
A: Its value is 5.65% (inactive).

Q: Which Potency does the source give for `NC(=O)CC(NC(=O)Cc1ccc(Br)cc1)c1ccc(NC2CC3CCC2C3)c([N+](=O)[O-])c1` (stereo not drawn) here?
A: The Potency was 11.7 µM (active).

Q: For `O=c1cc(CO)oc(CN2CCC(Cc3ccccc3)CC2)c1O`, which “activity change, negative = inhibition” value is on record?
A: Its value is -8.24% (inactive).

Q: With `O=C(CSc1n[nH]c(-c2cccs2)n1)N1CCCCC1` as the compound, how does the “activity change, negative = inhibition” value read?
A: The value was 26.9% (inactive).

Q: Which “activity change, negative = inhibition” value does the source give for `COc1cccc(C(=O)OCC(=O)c2[nH]c(C)c(C(C)=O)c2C)c1` here?
A: Its value is 13.9% (inactive).

Q: With `CC(Oc1ccccc1)C(=O)Nc1oc(-c2ccco2)c(-c2ccco2)c1C#N` (stereo not drawn) as the compound, how does the “activity change, negative = inhibition” value read?
A: Its value is -5.03% (inactive).

Q: Which “activity change, negative = inhibition” value does the source give for `COc1ccc(C(C)C)cc1S(=O)(=O)Nc1ncn[nH]1` here?
A: The value was 8.09% (inactive).

Q: Which “activity change, negative = inhibition” value does the source give for `O=C(/C=C/c1ccc(Cl)c([N+](=O)[O-])c1)c1cccnc1` here?
A: The value was 18.1% (inactive).

Q: With `CCOc1ccc(NC(=O)Nc2ccc(N(C)C(C)=O)cc2)cc1` as the compound, how does the Potency read?
A: Its Potency is 16.5 µM (active).

Q: Which “activity change, negative = inhibition” value does the source give for `O=C(CNc1ccc(F)cc1F)NC(=O)NCc1ccco1` here?
A: The value was 11.3% (inactive).

Q: Which “activity change, negative = inhibition” value does the source give for `Cc1cccc(C(=O)N2CCCC(Nc3ccc(C(C)C)cc3)C2)n1` (stereo not drawn) here?
A: Its value is 25.2% (inactive).
